# PubChem BioAssay (NCATS)
# Values joined by “and” are separate entries in the source; they are usually repeats but may differ in a detail not shown here. Equal entries are not always repeated. Values without a mark were called inactive. Records with an inconclusive call do not appear. Active and inactive are the calls of the source. Unless noted, calls come from the whole dose curve; as a rule, active = well fitted curve in either direction with a large enough effect (not every such curve was filed as active); inconclusive = small, poorly fitted or top-dose-only effect, or another doubt; inactive = flat fitted curve, though single readings scatter.
# Columns and labels:
# [1] = AP1 Signaling Pathway (AID 357); conditions: ME-180 AP-1-bla reporter, EGF-induced, beta-lactamase ratio, 5 h; at 17.2 µM (top of the series) unless noted;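 note: ME-180 reporter cells stimulated with EGF at its EC50 level; % is set by controls: 0 for no effect and ±100 for the full control effect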
# Procedure, shortened: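 Read-out was the 460nm/530nm emission ratio (excitation 405nm) after CCF4 loading for 2.5 hours at room temperature. Cells carried an AP-1-driven beta-lactamase reporter, were stimulated with EC50 EGF plus compound for 5 hours, and AC50 values came from titrations.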
# [2] = molecular target: Cytochrome P450 1A2 (Homo sapiens) (UniProt P05177); assay: p450-cyp1a2 (AID 410; calls by dose curve; note: potency is the fitted concentration of half-maximal effect;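 for activity change, negative = inhibition: -100% = full effect of reference inhibitor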)
# Procedure, shortened: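 Inhibition was calculated relative to 57 uM furafylline (full inhibition). The reaction used human CYP1A2 at 20nM with Luciferin-ME at its Km, 100uM, driven by an NADPH-regenerating system for 60 min at room temperature.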
# [3] = NFAT Signaling Pathway (AID 444); conditions: Jurkat NFAT-bla M1, carbachol, beta-lactamase ratio, 5 h;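 note: carbachol stimulus at about its EC50 of 1 µM final; % is set by controls: 0 for no effect and ±100 for the full control effect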
# Procedure, shortened: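 Jurkat cells carrying an NFAT-driven β-lactamase reporter and co-transfected muscarinic M1 receptor were treated with compound plus carbachol (1 uM final, an EC50 level) for 5 h at 37 °C. CCF4 loading followed for 1 h at RT; 460/530 nm ratio gave %activity.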
# [4] = Stat Signaling Pathway (AID 446);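 note: ME-180 cervical cancer cells given 40 pM IL-6 alongside compound; SIE-controlled beta-lactamase reporter measured as 460/530 nm FRET emission ratio; % is set by controls: 0 for no effect and ±100 for the full control effect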
# Procedure, shortened: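 ME-180 cells carrying a SIE-driven beta-lactamase reporter are stimulated with 40 pM IL-6 for 5 h at 37C in the presence of compound. The 460/530 nm FRET substrate ratio is read after 2.5 h at RT. Data are normalised to 300 pM IL-6 and to 125 nM JAK inhibitor controls.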
# [5] = molecular target: Glucocorticoid receptor (Homo sapiens) (UniProt P04150); assay: GR-GFP Redistribution (AID 450;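 active = compounds whose dose series gives a full or clear partial fitted curve of increased nuclear translocation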; note: potency is the fitted concentration of half-maximal effect); conditions: U2OS GR-GFP nuclear translocation, laser cytometry, 2 h
# Glucocorticoid receptor (Homo sapiens), sequence (P04150 whole entry, looked up): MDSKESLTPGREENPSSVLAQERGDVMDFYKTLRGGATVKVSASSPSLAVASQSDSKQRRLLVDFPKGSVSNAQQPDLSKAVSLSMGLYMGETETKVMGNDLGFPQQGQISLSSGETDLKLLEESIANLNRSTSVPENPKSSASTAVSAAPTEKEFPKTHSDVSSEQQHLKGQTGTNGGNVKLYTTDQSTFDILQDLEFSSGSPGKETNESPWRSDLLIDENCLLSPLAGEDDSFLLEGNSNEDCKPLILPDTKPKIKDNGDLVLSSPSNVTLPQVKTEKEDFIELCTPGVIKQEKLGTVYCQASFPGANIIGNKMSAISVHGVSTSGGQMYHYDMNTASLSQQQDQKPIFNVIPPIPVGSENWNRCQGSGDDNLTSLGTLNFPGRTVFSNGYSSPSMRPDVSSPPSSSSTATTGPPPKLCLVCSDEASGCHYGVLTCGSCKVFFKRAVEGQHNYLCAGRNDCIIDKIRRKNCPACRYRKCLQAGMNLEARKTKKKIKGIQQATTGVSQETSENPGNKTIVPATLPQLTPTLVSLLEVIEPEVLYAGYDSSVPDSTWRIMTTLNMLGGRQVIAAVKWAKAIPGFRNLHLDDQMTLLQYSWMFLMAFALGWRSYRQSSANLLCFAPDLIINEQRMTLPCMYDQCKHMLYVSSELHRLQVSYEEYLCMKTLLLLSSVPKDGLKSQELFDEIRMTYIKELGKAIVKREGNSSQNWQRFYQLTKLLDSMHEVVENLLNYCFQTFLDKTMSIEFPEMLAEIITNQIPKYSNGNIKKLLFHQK
# Cytochrome P450 1A2 (Homo sapiens), sequence (P05177 whole entry, looked up): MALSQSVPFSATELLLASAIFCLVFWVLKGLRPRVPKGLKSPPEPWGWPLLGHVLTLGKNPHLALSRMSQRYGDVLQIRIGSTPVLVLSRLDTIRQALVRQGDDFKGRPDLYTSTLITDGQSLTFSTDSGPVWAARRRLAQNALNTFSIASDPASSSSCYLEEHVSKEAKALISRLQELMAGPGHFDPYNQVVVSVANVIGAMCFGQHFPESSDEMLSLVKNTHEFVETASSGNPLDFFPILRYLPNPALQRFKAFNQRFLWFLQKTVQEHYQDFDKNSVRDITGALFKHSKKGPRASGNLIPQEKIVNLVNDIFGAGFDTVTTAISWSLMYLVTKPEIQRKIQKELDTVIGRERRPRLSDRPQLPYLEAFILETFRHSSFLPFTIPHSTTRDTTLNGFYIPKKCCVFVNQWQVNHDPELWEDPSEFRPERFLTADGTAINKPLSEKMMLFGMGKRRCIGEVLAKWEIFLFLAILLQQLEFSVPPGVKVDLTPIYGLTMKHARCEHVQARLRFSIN
SMILES,"activity change, negative = inhibition [1]",Potency [2],"activity change, negative = inhibition ([3]; at 17.2 µM (top of the series))",outcome [4],Potency [5],"activity change, negative = inhibition ([3]; at 38 µM (top of the series))"
CCOC(=O)NNc1nncc2ccccc12,-6.72%,5.01 µM (active),1.79%,inactive,> 20.6 µM,
OC(CCCN1CCCCC1)(c1ccccc1)c1ccccc1,26.6%,inactive,,inactive,,
CN1CCCN(C(c2ccccc2)c2ccc(Cl)cc2)CC1 (configuration not stated),14.9%,,-95.8% (active),inactive,6.11 µM (active),
O=C1NC(c2cccc([N+](=O)[O-])c2)=CCN1c1ccccc1O,-12.2% [at 38 µM],,,inactive,> 46 µM,4.96%
CCCC(=O)O[C@]1(C(=O)CCl)[C@@H](C)C[C@H]2[C@@H]3CCC4=CC(=O)C=C[C@]4(C)[C@@]3(F)C(=O)C[C@@]21C,2.19%,,,inactive,< 5.9e-06 µM (active),
Brc1ccc([C@H]2CN3CCSC3=N2)cc1,10.4% [at 38 µM],15.8 µM (active),,inactive,> 46 µM,-10.1%
O=C(O)c1ccccc1S,-3.14%,,24.8%,inactive,> 20.6 µM,
C[C@]12CCC(=O)C=C1CC[C@@H]1[C@@H]2[C@@H](O)C[C@@]2(C)[C@H]1CC[C@]2(O)C(=O)COC(=O)CCC(=O)O,-1.32% and 11.9%,,10.9%,inactive,44.2 nM (active) and 599 nM (active),
O=C(CCCCC(=O)Nc1c(I)cc(I)c(C(=O)O)c1I)Nc1c(I)cc(I)c(C(=O)O)c1I,2.09%,inactive,0.68%,inactive,> 20.6 µM,
